PubChem BioAssay AID1159580 (chemical genetic matrix, 2015)
Where “and” joins values, the source holds several entries; their conditions need not be identical. Equal entries are not always repeated. Out of some 5,500 compounds screened, about 2,000 (36%) were called active. Another 18% or so got no clear call; they are omitted. Cut-off read from the data, not from the text of the source: active = normalized growth mostly below about 0.91 (no sharp cut-off); inconclusive = no clear call, values can overlap the other calls; inactive = mostly above about 0.92. The list shows a part of the results.

Assay: chemical genetic growth profiling, strain panel (AID 1159580);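 note: tested at 20 µM; growth read once vehicle control cultures reached saturation at 30 °C; 1 = growth at the plate median or of vehicle wells; lower values mean less growth of the strain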
Settings: S. cerevisiae deletion strains, growth OD

Measured: normalized growth

COC(=O)C[C@H]1C(C)(C)[C@@H](OC(C)=O)[C@@H]2CC3C4CC(=O)O[C@@H](c5ccoc5)[C@]4(C)CCC3[C@@]1(C)C2=O (some centres not stated)
inactive: locus YAL013W, strain DEP1, active compounds read low 1 | locus YAL021C, strain ccr4, active compounds read low 0.979 | locus YAL026C, strain drs2, active compounds read low 1.01 | locus YAL030W, strain snc1, active compounds read low 1 | locus YBL061C, strain skt5, active compounds read low 1.02 | locus YBR009C, strain hhf1, active compounds read low 0.988 | locus YBR021W, strain FUR4, active compounds read low 0.965 | locus YBR023C, strain chs3, active compounds read low 1.02 | locus YBR171W, strain sec66, active compounds read low 1.03 | locus YBR229C, strain ROT2, active compounds read low 0.999 | locus YBR231C, strain swc5, active compounds read low 1.01 | locus YBR279W, strain paf1, active compounds read low 1.01 | locus YCL011C, strain gbp2, active compounds read low 1 | locus YCL016C, strain dcc1, active compounds read low 1.01 | locus YCL029C, strain bik1, active compounds read low 0.973 | locus YCL069W, strain vba3, active compounds read low 1.01 | locus YCR088W, strain abp1, active compounds read low 1.01 | locus YDL005C, strain med2, active compounds read low 1.01 | locus YDL035C, strain GPR1, active compounds read low 0.995 | locus YDL040C, strain nat1, active compounds read low 1.01 | locus YDL074C, strain BRE1, active compounds read low 0.985 | locus YDL101C, strain DUN1, active compounds read low 1.02 | locus YDL134C, strain PPH21, active compounds read low 1.04 | locus YDL185W, strain tfp1, active compounds read low 1.02 | locus YDL192W, strain arf1, active compounds read low 0.989 | locus YDR001C, strain nth1, active compounds read low 1.01 | locus YDR069C, strain doa4, active compounds read low 1.01 | locus YDR101C, strain arx1, active compounds read low 0.996 | locus YDR137W, strain rgp1, active compounds read low 1.01 | locus YDR159W, strain sac3, active compounds read low 1.03 | locus YDR162C, strain NBP2, active compounds read low 1.01 | locus YDR195W, strain ref2 0.98 | locus YDR297W, strain sur2, active compounds read low 0.999 | locus YDR318W, strain mcm21, active compounds read low 1.01 | locus YDR334W, strain swr1, active compounds read low 1.01 | locus YDR335W, strain msn5, active compounds read low 1.04 | locus YDR388W, active compounds read low 1.02 | locus YDR392W, strain spt3, active compounds read low 1.02 | locus YDR502C, strain sam2, active compounds read low 1.04 | locus YEL003W, strain gim4, active compounds read low 1.01 | locus YEL037C, strain rad23, active compounds read low 1.01 | locus YEL061C, strain CIN8 (second series), active compounds read low 1.01 | locus YEL061C, strain CIN8, active compounds read low 0.995 | locus YER015W, strain faa2, active compounds read low 1 | locus YER016W, strain bim1, active compounds read low 1.01 | locus YER110C, active compounds read low 1.02 | locus YER111C, strain swi4, active compounds read low 1.02 | locus YER155C, strain BEM2 (second series), active compounds read low 1.03 | locus YER155C, strain BEM2, active compounds read low 1 | locus YER167W, strain BCK2, active compounds read low 0.996 | locus YFR010W, strain ubp6, active compounds read low 1 | locus YGL078C, strain dbp3, active compounds read low 1.01 | locus YGL086W, strain mad1, active compounds read low 1.01 | locus YGL167C, strain pmr1, active compounds read low 1.02 | locus YGL173C, strain kem1, active compounds read low 1.02 | locus YGL227W, strain vid30, active compounds read low 1.02 | locus YGL240W, strain doc1, active compounds read low 1.03 | locus YGL248W, strain PDE1, active compounds read low 1.04 | locus YGL253W, strain hxk2, active compounds read low 1.01 | locus YGR135W, strain pre9, active compounds read low 1.07 | locus YGR252W, strain gcn5, active compounds read low 1.05 | locus YHR013C, strain ard1, active compounds read low 1.02 | locus YHR027C, strain rpn1, active compounds read low 1.02 | locus YHR030C, strain SLT2, active compounds read low 0.994 and 1.02 | locus YHR079C, strain IRE1 (second series), active compounds read low 1.01 | locus YHR079C, strain IRE1, active compounds read low 1.01 | locus YHR094C, strain hxt1, active compounds read low 1.01 | locus YHR129C, strain ARP1, active compounds read low 1.01 | locus YHR142W, strain chs7, active compounds read low 0.997 | locus YHR200W, strain rpn10, active compounds read low 1 | locus YIL066C, strain RNR3, active compounds read low 0.997 | locus YIL073C, strain SPO22, active compounds read low 1.01 | locus YIL125W, strain kgd1, active compounds read low 1 | locus YIR030C, strain dcg1, active compounds read low 1.01 | locus YJL092W, strain hpr5, active compounds read low 1.01 | locus YJL095W, strain BCK1 (second series), active compounds read low 1 | locus YJL095W, strain BCK1, active compounds read low 1.04 and 1.01 | locus YJL115W, strain asf1, active compounds read low 1.01 | locus YJL129C, strain trk1, active compounds read low 1.01 | locus YJL134W, strain LCB3, active compounds read low 0.99 | locus YJL154C, strain vps35, active compounds read low 1 | locus YJL164C, strain tpk1, active compounds read low 1 | locus YJL166W, strain qcr8, active compounds read low 0.999 | locus YJL168C, strain set2, active compounds read low 1.02 | locus YJL187C, strain SWE1 (second series), active compounds read low 1.05 | locus YJR066W, strain TOR1, active compounds read low 0.963 | locus YKL009W, strain mrt4, active compounds read low 0.998 | locus YKL068W, active compounds read low 1.01 | locus YKL085W, strain MDH1 (second series), active compounds read low 1 | locus YKL085W, strain MDH1, active compounds read low 1 | locus YKL160W, strain elf1, active compounds read low 1.02 | locus YKL190W, strain CNB1, active compounds read low 1 | locus YKR001C, strain vps1, active compounds read low 0.995 | locus YKR026C, strain gcn3, active compounds read low 1.01 | locus YKR091W, strain srl3, active compounds read low 1.01 | locus YLL001W, strain dnm1, active compounds read low 1.01 | locus YLL026W, active compounds read low 1 | locus YLL041C, strain sdh2, active compounds read low 1 | locus YLR027C, strain aat2, active compounds read low 0.999 | locus YLR039C, strain RIC1, active compounds read low 0.993 | locus YLR058C, strain SHM2, active compounds read low 1.02 | locus YLR102C, strain apc9, active compounds read low 1.02 | locus YLR113W, strain HOG1, active compounds read low 0.988 | locus YLR221C, strain rsa3, active compounds read low 0.999 | locus YLR258W, strain gsy2, active compounds read low 1.01 | locus YLR262C, strain YPT6 (second series), active compounds read low 0.955 | locus YLR268W, strain sec22, active compounds read low 0.985 | locus YLR320W, strain mms22, active compounds read low 1.02 | locus YLR342W, strain FKS1, active compounds read low 1 | locus YLR357W, strain rsc2, active compounds read low 1.03 | locus YLR370C, strain arc18, active compounds read low 1.02 | locus YLR371W, strain rom2, active compounds read low 0.989 | locus YLR384C, strain iki3, active compounds read low 1.02 | locus YLR418C, strain cdc73, active compounds read low 1.04 | locus YML016C, strain PPZ1, active compounds read low 1.01 | locus YML032C, strain rad52, active compounds read low 0.994 | locus YML120C, strain ndi1, active compounds read low 1.02 | locus YML124C, strain tub3, active compounds read low 1.01 | locus YMR058W, strain fet3, active compounds read low 1.01 | locus YMR078C, strain ctf18, active compounds read low 1.02 | locus YMR125W, strain sto1, active compounds read low 1.01 | locus YMR129W, active compounds read low 0.999 | locus YMR205C, strain PFK2, active compounds read low 1 | locus YMR223W, strain ubp8, active compounds read low 1.01 | locus YMR231W, strain pep5, active compounds read low 1.01 | locus YMR307W, strain GAS1, active compounds read low 0.876 | locus YNL067W, strain RPL9B, active compounds read low 1.05 | locus YNL071W, strain lat1, active compounds read low 1.02 | locus YNL183C, strain NPR1, active compounds read low 0.981 | locus YNL209W, strain ssb2, active compounds read low 0.996 | locus YNL233W, strain BNI4, active compounds read low 0.988 | locus YNL248C, strain rpa49, active compounds read low 1 | locus YNL250W, strain rad50, active compounds read low 1.04 | locus YNL271C, strain bni1, active compounds read low 1.01 | locus YNL298W, strain CLA4, active compounds read low 1.01 | locus YNL307C, strain MCK1, active compounds read low 1.03 | locus YNL322C, strain KRE1 (second series), active compounds read low 1.02 | locus YNR049C, strain mso1, active compounds read low 0.996 | locus YNR052C, strain pop2, active compounds read low 1.04 | locus YOL012C, strain htz1 0.967 | locus YOL147C, strain pex11, active compounds read low 1.01 | locus YOR001W, strain rrp6, active compounds read low 1.01 | locus YOR061W, strain CKA2, active compounds read low 0.992 | locus YOR069W, strain VPS5, active compounds read low 1 | locus YOR070C, strain gyp1, active compounds read low 1.01 | locus YOR080W, strain dia2, active compounds read low 1.01 | locus YOR083W, strain WHI5, active compounds read low 1.02 | locus YOR106W, strain vam3, active compounds read low 0.988 | locus YOR136W, strain idh2, active compounds read low 1.02 | locus YOR144C, strain elg1, active compounds read low 1.02 | locus YOR184W, strain ser1, active compounds read low 0.973 | locus YOR231W, strain MKK1, active compounds read low 1.01 | locus YOR265W, strain rbl2, active compounds read low 1.01 | locus YOR270C, strain vph1, active compounds read low 0.902 | locus YOR290C, strain snf2, active compounds read low 1.02 | locus YOR316C, strain cot1, active compounds read low 1.02 | locus YPL051W, strain arl3, active compounds read low 1.02 | locus YPL078C, strain atp4, active compounds read low 1.03 | locus YPL106C, strain sse1, active compounds read low 1.02 | locus YPL240C, strain hsp82, active compounds read low 1 | locus YPL241C, strain CIN2, active compounds read low 0.988 | locus YPL256C, strain CLN2, active compounds read low 0.996 | locus YPR119W, strain clb2, active compounds read low 1.01 | locus YPR141C, strain kar3, active compounds read low 1.01 | locus YPR163C, strain tif3, active compounds read low 1.03 | locus YPR167C, strain met16, active compounds read low 1.02 | strain wtn01, active compounds read low 1
